# According to ChEMBL document CHEMBL4513216, “Probing the Open Global Health Chemical Diversity Library for Multistage-Active Starting Points for Next-Generation Antimalarials” (ACS Infect Dis, 2020):
# Among all 69,000 compounds or so, about 8,600 (12%) showed an effect of 50% or more. The sample holds strong results, similar compounds and a random draw of the others, so the mix is not that of the screen.
# Tested on: Plasmodium berghei
# Assay: Screen against P. berghei liver stage (PbLuc), transformed with Luciferase, at 10uM
# Type: functional, HepG2
# Conditions: tested at 10 uM
row,SMILES,INHIBITION [%]
1,CC(CC(=O)c1ccco1)NC(=O)c1ccccn1 (stereo not given),42.1
2,CS(=O)(=O)NCc1nnc2n1CCN(Cc1ccncc1)C2,64.9
3,Cn1nnc2c1C(COCc1ccccn1)CN(C(=O)c1cccs1)C2 (stereo not given),31.8
4,Cc1n[nH]c(C)c1C1COCCN1C(=O)c1n[nH]c2ccccc12 (stereo not given),-2.25
5,CCCS(=O)(=O)N1CCN(c2cc(-n3cccc3)nc(C)n2)CC1,34.5
6,Cc1nc[nH]c1C(=O)NCc1cccnc1N(C)C1CCCCC1,26.8
7,CO[C@H]1CCN(c2nnc(C)s2)C[C@@H]1Cc1cccc(C)c1,24.9
8,Cc1ccc(OCCCNC(=O)NC(C)c2nncn2C)cc1 (stereo not given),38.7
9,Cc1noc(C)c1CN(C)Cc1csc(-c2ncccn2)n1,62.8
10,O=C1Nc2ccccc2CC12CCCN2Cc1ccccn1 (stereo not given),27.5
11,CC(NCc1ccc(OCC(N)=O)cc1)c1ccc(Cl)c(Cl)c1 (stereo not given),-6.91
12,CCNS(=O)(=O)c1ccc(C)c(C(=O)N(C)Cc2ccccc2C)c1,67.3
13,CN(C)c1cc(CNC(=O)Nc2ccc(N3CCCC3)nc2)ccn1,69.7
14,CN(Cc1n[nH]c2c1CCC2)C(=O)CCc1cc2n(n1)CCNC2,46.3
15,Cc1cc(CN(C)Cc2ncc(-c3ccccc3)o2)no1,50.7
16,CN(C)CCn1nc(C2CCN(S(=O)(=O)N(C)C)C2)c2cccnc21 (stereo not given),6.33
17,CC(C)CN1C[C@H]2CCN(C(=O)c3ccccn3)CC[C@H]2S1(=O)=O,-19.6
18,COc1cc(OC)cc(N2CCC(NC(=O)c3ccc[nH]3)CC2)c1,50.5
19,Cc1ccsc1CN(C)C(=O)Cn1nc(-c2ccc(F)cc2)oc1=O,22.1
20,Cc1cccc(OCCCN2CCC(N(C)Cc3noc(C)n3)C2)c1 (stereo not given),1.75
21,COc1cc(C#N)ccc1OCC(=O)NS(=O)(=O)c1cccnc1,19.4
22,O=c1c(NCc2ccco2)c(NCC(O)CN2CCOCC2)c1=O (stereo not given),48.9
23,Cn1ncc(N2CCN(Cc3ccc(S(C)(=O)=O)cc3)CC2)cc1=O,27.6
24,CCc1cnc2c(c1NCc1cccc(OC)c1)c(=O)n(C)c(=O)n2C,55.3
25,COCCN1CCC12CCN(C(=O)c1ccc3[nH]ccc3c1)C2 (stereo not given),27.6
26,Cc1cc(NCCCNS(C)(=O)=O)nc2ccccc12,62
27,CC(c1cc(O)nc(NC2CCCC2)n1)n1ncc2ccccc2c1=O (stereo not given),4.8
28,CCc1ccsc1C(=O)N1CCN(CC(C)O)CC1 (stereo not given),-27.8

row,SMILES,INHIBITION [%]
1,O=C(c1ccccc1-c1ccccc1)N1C[C@@H]2CNC[C@]2(C(=O)O)C1,49.7
2,Cc1ccc(Cn2cc(C)c(N)n2)cc1,8.53
3,c1ncn(Cc2cn3c(n2)CN(CC2CCCCC2)CC3)n1,-10.3
4,CC(C)COC1CCN(S(=O)(=O)Cc2cccc(F)c2)CC1,20.9
5,CC(O)CN1CCN(C(=O)c2ccc(N(C)C)nn2)CC1 (stereo not given),51.2
6,COc1ccc(CCN2CC(NCc3ncc[nH]3)CC2=O)cc1 (stereo not given),-5.19
7,Cc1cccc(C(=O)N2C[C@@H]3C(CC(=O)N4CCCC4)[C@@H]3C2)n1 (stereo not given in full),-2.35
8,O=C(Cc1cccs1)N1CCc2nnc(COc3cncnc3)n2CC1,47.5
9,Cc1cc(F)ccc1CCNC(=O)NCC(C)N1CCOCC1 (stereo not given),11.1
10,CSCC(=O)N[C@H]1CN(CC2CCOCC2)C[C@@H]1c1ccccc1,-69.6
11,O=C(NCCO)c1coc(Cn2cnc3ccccc32)n1,52
12,COc1cnc(CSc2nnc(C)s2)cc1OCC(=O)NC(C)(C)C,-3.11
13,Cc1ccccc1CN1CCCC1c1cncc(Nc2nncs2)n1 (stereo not given),22
14,CCc1c(C)sc2ncnc(N3CCN(C4CCOCC4)CC3)c12,4.15
15,CSc1ccc(NC(=O)NCC2CCCO2)cc1F (stereo not given),-81.9
16,COc1cc(C)ccc1OCc1nc(C(=O)N2CCCNC(=O)C2)co1,63.8
17,O=C(N[C@@H]1CCC[C@@H](N2CCOCC2)[C@@H]1O)c1ncccn1,36.4
18,CCCNC(=O)c1cccc2ncccc12,26.7
19,O=C(c1ccncc1F)N1CCCC(c2nccn2CC2CCC2)C1 (stereo not given),36.8
20,CCS(=O)(=O)N1CCOC2(COCCN(C(C)=O)C2)C1 (stereo not given),18.7
21,O=C(Nc1nncs1)NC1CCCc2c1cnn2CCO (stereo not given),21.7
22,Cc1c(Br)c(C(=O)NC(C)c2ccccc2)nn1C (stereo not given),-38.2
23,c1csc(N2CCCN(c3ncnc4sccc34)CC2)n1,66.8
24,COC(=O)C(C)(C)NC(=O)C1CC(=O)N(C2CC2)C1 (stereo not given),84.1
25,CS(=O)(=O)NCC1CCCN(C(=O)COCc2ccccc2)C1 (stereo not given),32.6
26,CC(=O)N1CCC(c2cccc(-c3cccc(C(=O)O)c3)n2)CC1,25.8
27,Cc1ccc2c(c1)C(NC(=O)N(C)C)CC21CCN(C)CC1 (stereo not given),-24.1
